Measured values reported in PubChem BioAssay AID463173 (ICCB-Longwood Screening Facility, Harvard Medical School, 2010).
The whole screen tested about 52,000 compounds, of which about 1,700 (3.3%) were called active. This excerpt belongs to a sample that is enriched for actives. Values without a mark were called inactive. No stated cut-off is given here; in the data, active means survival mostly below about 52% (no sharp cut-off); inactive means mostly above about 56%.

The molecules below were run on Wild type (assay: growth inhibition of S. aureus wild type versus tarO mutant, primary screen, teichoic acid synthesis inhibitors, RN4220, OD600 (AID 463173)). Details: S. aureus RN4220 wild type/DeltatarO growth, OD600, 18 h, stronger effect = lower value, screened at 18.75 µg/mL (by protocol).
Molecule `COc1cccc(NC(c2nnc(-c3ccccc3)o2)c2ccc(F)cc2Cl)c1` (configuration not stated) has a survival of 56%. In the case of `CC(=O)N1CCN(C(=O)C(=O)Nc2c3c(nn2-c2ccc(Cl)cc2)CSC3)CC1`, the survival was -3% (active). Work on `Cc1ccc(S(=O)(=O)c2nc(-c3ccc(F)cc3)oc2N2CCN(c3ccccc3)CC2)cc1` yielded a survival of 115%. `Cc1c(C(=O)NCCc2ccc(Cl)cc2)sc2nc3n(c(=O)c12)CCCC3` was tested, and the survival was 78%. In the case of `CCOC(=O)c1c(NC(=O)CN(CC)CC)sc2c1CCC/C2=N\O`, the survival was 112%. `COc1cccc(CNC(=O)c2ccc3c(c2)N(C)C(=O)C2CCCCN32)c1` (configuration not stated) was tested, and the survival was 68%. Work on `Cc1c(C(=O)NCc2ccc(F)cc2)oc2ccc(S(=O)(=O)N3CCCCC3)cc12` yielded a survival of 84%. `Cc1cc(C)n(-c2nnc(Nc3ccc(C(C)C)cc3)c3ccccc23)n1` showed a survival of 74%. With `O=C(O)c1ccc(NC(=O)c2ccc(Br)c(S(=O)(=O)N3CCCC3)c2)cc1` the survival was 70%. For `O=C(NCc1cccs1)c1nn(-c2ccccc2Cl)nc1CO`, the survival was 116%. With `O=C1C2C3C=CC(C3)C2C(=O)N1c1ccc2c(c1)OCO2` (configuration not stated) the survival was 94%. With `Cc1ccc(C)c(N2CCN(C(=O)C3CCN(Cc4nc(-c5cccc(Cl)c5)oc4C)CC3)CC2)c1` the survival was 3% (active). Work on `CC(C)c1ccc(C(=O)Nc2ccc(-c3nc4ccccc4s3)c(Cl)c2)cc1` yielded a survival of 141%. Work on `CC1CCCc2sc3nc(SCC(=O)c4ccc(Br)cc4)nc(N)c3c21` (configuration not stated) yielded a survival of 66%. With `CC(=O)Nc1c(C)nn(-c2ccccc2)c1N1CCC(C(=O)NCc2ccc(F)cc2)CC1` the survival was -3% (active). In the case of `CCc1ccc(CNC(=O)CCSCc2ccccc2F)cc1`, the survival was 70%. In the case of `Cc1c(C(=O)NCc2ccccc2Br)oc2c1-c1[nH]ncc1CC2`, the survival was 82%. Molecule `COc1ccc(C2C(=O)N(C3CCC(C)CC3)CC(=O)N2C2CCCCC2)cc1OC` (configuration not stated) has a survival of 64%. Molecule `CCOc1cccc(C2Nc3ccccc3-c3cc(C)nn32)c1O` (configuration not stated) has a survival of 145%. In the case of `O=C(NC1CCCCC1)c1cc(Nc2cccc(C(F)(F)F)c2)nc2ccccc12`, the survival was 72%. Work on `Cc1nn(CCC(=O)NCc2ccc(N(C)C)cc2)c(=O)c2nn(-c3ccccc3)c(C)c12` yielded a survival of 87%. Work on `COc1ccccc1-c1nnc(SCC(=O)OC(C)C)n1-c1ccccc1` yielded a survival of 115%. `CCCCC(=O)Oc1ccc2oc(-c3ccc(OC)cc3)cc(=O)c2c1` was tested, and the survival was 69%. In the case of `Cc1nc2ccn(Cc3cccs3)c(=O)c2cc1C(=O)Nc1ccccc1`, the survival was 91%. In the case of `Cc1ccc(-n2ncc(C(=O)NCCN3CCCC3)c2C2CCN(C(=O)OC(C)(C)C)CC2)cc1`, the survival was 153%. With `Cn1cnnc1SC1CCCCC1NS(=O)(=O)c1ccc(Cl)cc1` (configuration not stated) the survival was 103%. `COc1ccc2nc3oc(C(=O)Nc4cccc(C(F)(F)F)c4)cc3cc2c1` showed a survival of 66%. `CCCn1c(COc2cccc(C)c2)nc2ccccc21` was tested, and the survival was 25% (active). In the case of `CCOC(=O)N1CCN(Cc2nc3cc(NC(=O)c4ccc(OC)cc4)ccc3n2C(C)C)CC1`, the survival was 89%. For `CCOC(=O)c1c(C)[nH]c(C)c1S(=O)(=O)N(C)CC(=O)Nc1cc(Cl)ccc1OC`, the survival was 128%. In the case of `Cc1ccccc1C(=O)Nc1ccc(OCc2cc(=O)n3cccc(C)c3n2)cc1`, the survival was 72%. Molecule `CCOc1ccc(NC(=O)CC2C(=O)N(c3ccccc3)C(=O)N2C2CCCCC2)cc1` (configuration not stated) has a survival of 69%. In the case of `CCOC(=O)c1cnc2c(OC)cccc2c1Nc1cccc(O)c1`, the survival was 73%. `Cc1cc(C)nc(NS(=O)(=O)c2ccc(NC(=O)c3nc(SC(C)C)ncc3Cl)cc2)n1` was tested, and the survival was 79%. Molecule `O=C(CSC1=Nc2ccccc2C2=NC(Cc3ccccc3)C(=O)N12)Nc1cccc(Cl)c1` (configuration not stated) has a survival of 76%. With `CC(=O)Nc1ccc2nc(SCCOc3ccccc3Cl)sc2c1` the survival was 9% (active). `COc1cccc(-c2nnc(SCC(=O)N3CCc4ccccc43)o2)c1` gave a survival of 69%. `COC(=O)c1cc(S(=O)(=O)N2CCN(c3ccc(OC)cc3)CC2)c[nH]1` was tested, and the survival was 85%. `Cc1ccc(Sc2c(C)nn(C(C)(C)C)c2OC(=O)CC(C)C)cc1` was tested, and the survival was -8% (active). Work on `O=C(CS(=O)(=O)c1cccc2nsnc12)N1CCN(c2ccc(F)cc2)CC1` yielded a survival of 97%. Molecule `Cc1ccc(-n2ncc3c(NCCc4ccccc4)ncnc32)cc1` has a survival of 76%. With `Cc1ccc(C)c(N2CCN(S(=O)(=O)c3ccc4[nH]c5c(c4c3)CCCC5)CC2)c1` the survival was -4% (active). With `COc1ccc(-c2cn3c(n2)sc2cc(C(=O)Nc4c(C)cccc4C)ccc23)cc1` the survival was 83%. Work on `CCn1ccc2c(OCC(=O)NCc3ccccc3)cccc2c1=O` yielded a survival of 66%. Work on `CCc1ccc(Nc2ncnc3sc4c(c23)CCCC4)cc1` yielded a survival of 68%. With `CCCC(O)c1nc2ccccc2n1CCCOc1ccc(Cl)cc1` (configuration not stated) the survival was 97%. `CCn1ccc2c(OCC(=O)Nc3ccc(C(C)=O)cc3)cccc2c1=O` was tested, and the survival was 53%. In the case of `CCN1CCN(CCCNC(=O)c2ccc3c(c2)sc2nc(-c4ccc(C)cc4)cn23)CC1`, the survival was 29%. `CCOc1cc(CNc2ccc(O)cc2)cc(Br)c1OCc1ccccc1` was tested, and the survival was -5% (active). In the case of `O=C(Nc1ccccn1)c1ccccc1O`, the survival was 110%. With `COc1ccccc1C(=O)Nc1cccc(C(=O)OCc2cc(=O)n3ccsc3n2)c1` the survival was -6% (active). `COc1ccccc1N1CCN(S(=O)(=O)c2c(C)nc3sc(C)c(C)n3c2=O)CC1` showed a survival of 85%. `COCC(=O)Oc1c(Sc2ccc(C)cc2)c(C)nn1C(C)(C)C` was tested, and the survival was 69%. For `CC(C)(C)OC(=O)N1CCC(c2c(C(=O)NCCc3ccccc3)cnn2-c2ccc(F)cc2)CC1`, the survival was 78%. With `O=C(Nc1ccc(-c2nc3ccccc3s2)c(O)c1)c1ccc(Br)cc1` the survival was 85%. `O=S(=O)(Nc1nc2n(n1)C(c1ccc(F)cc1)C=C(c1ccc(Cl)cc1)N2)c1ccccc1` (configuration not stated) showed a survival of 57%. In the case of `Cc1cccn2c(=O)c3cc(C(=O)Nc4ccc(Cl)c(Cl)c4)sc3nc12`, the survival was 71%. `CCn1c(=O)c2cc(C(=O)NCCCN3CCN(C)CC3)sc2c2ccccc21` gave a survival of 124%. `O=c1c2oc3ccccc3c2n(Cc2cccc(F)c2)c(=O)n1Cc1ccc2c(c1)OCO2` was tested, and the survival was 86%. With `COc1cc(OC)cc(-c2nc(-c3ccc4c(c3)[nH]c(=O)n4C)no2)c1` the survival was 73%. `COc1ccc(CNC(=O)c2ccc3c(c2)N(Cc2ccc(C)cc2)CCS3)cc1` gave a survival of 93%. With `Cc1ccc(OCc2nc(C#N)c(NCCc3ccccc3)o2)cc1` the survival was -1% (active). With `Cc1ccc(Cl)cc1N1CCN(C(=O)c2c(C)oc3ncnc(N4CCCCC4)c23)CC1` the survival was -6% (active). With `COc1ccc2cc(C(=O)NCc3ccc4c(c3)CCN4C(=O)c3ccccc3)[nH]c2c1` the survival was -3% (active). `Cc1ccc(CCNC(=O)c2oc(=O)c3ccccc3c2-c2ccc(C)cc2)cc1` was tested, and the survival was 17%. Molecule `CCOc1ccccc1N(C)C(=O)c1c2c(nc3ccccc13)C(=O)N(C1CCCCC1)C2` has a survival of 90%. In the case of `COc1ccc(OCCn2c(NC(=O)c3ccc(OC)cc3)nc3ccccc32)cc1`, the survival was -13% (active). Molecule `O=C(c1ccc2c(c1)N(Cc1cccc(Cl)c1)C(=O)c1ccccc1S2)N1CCOCC1` has a survival of 99%. `COc1ccc(-n2nc3c(N4CCC(C(=O)NC5CCCCC5)CC4)nnc(C)c3c2C)cc1` showed a survival of 73%. Molecule `Cc1cc(C)cc(-n2c(SCC(=O)N3CCCCC3)nc3c([nH]c4ccccc43)c2=O)c1` has a survival of 78%. With `CC(C)CCNC(=O)Nc1ccc2c(c1)N(C)C(=O)c1ccccc1S2` the survival was 135%. For `COc1ccc(-c2nc(CNC(=O)Nc3ccccc3)c(C)o2)cc1`, the survival was 84%. `COC(=O)c1ccc(NC(=O)C(C)N2Cc3ccccc3C2=O)cc1` (configuration not stated) showed a survival of 53%. Work on `COc1ccc(OC)c2sc(N3CCN(C(=O)c4ccco4)CC3)nc12` yielded a survival of 76%. For `Cc1cccc(-n2c(SCC(=O)Nc3ccccc3Cl)nc3n[nH]c(C)c3c2=N)c1`, the survival was 72%. Molecule `COc1ccc(C(=O)Nc2ccc(-c3nnc4n3CCCCC4)cc2)cc1OC` has a survival of 65%. `CCc1ccc(NCc2cc3ccc(OC)cc3n(CC(=O)Nc3ccccc3C)c2=O)cc1` gave a survival of 84%. `Cc1cc(-n2c(C)nc3ccccc3c2=O)ccc1NC(=O)c1ccccc1[N+](=O)[O-]` showed a survival of 88%. With `CC(=O)c1nn(-c2ccc(OC(F)(F)F)cc2)nc1Nc1ccc(C)cc1` the survival was 96%. `O=C(Nc1nc2nc(-c3ccccc3)cc(=O)n2[nH]1)c1ccc(Cl)cc1` was tested, and the survival was 88%. For `COC(=O)c1cccc(NC(=O)c2nsc3ccccc23)c1`, the survival was 0% (active). `Cc1csc2nc(COC(=O)c3cccc(NC(=O)COc4ccc(Cl)cc4)c3)cc(=O)n12` showed a survival of 78%. For `Cc1ccc(OC(=O)c2cc(-c3ccc(Cl)cc3)on2)c(C)c1`, the survival was 93%. For `Cc1cccc(Cn2c(-c3cccs3)nc3ccccc32)c1`, the survival was -6% (active). With `CCc1nc2nc(C)cc(Nc3ccc(OC)cc3OC)n2n1` the survival was 75%. In the case of `CCCCN1C(=O)c2[nH]nc(-c3ccccc3O)c2C1c1ccc(OCc2ccccc2)c(OC)c1` (configuration not stated), the survival was 64%. `CCOc1ccccc1NC(=O)c1c(NC(=O)COc2ccc(Cl)cc2)sc2c1CCCCC2` was tested, and the survival was 75%. `CCc1nnc(SCc2nc(-c3ccc(OC)cc3)oc2C)c2cc3sccc3n12` was tested, and the survival was 86%. Work on `CC1CCN(S(=O)(=O)c2cc(C(=O)N3CCN(c4ccccc4F)CC3)n(C)c2)CC1` yielded a survival of 65%. Molecule `COc1ccc(C(=O)N(CC(=O)NC2CCCC2)C2CCCCC2)cc1OC` has a survival of 106%. For `CCCOC(=O)c1ccc(Nc2c(C(=O)OCC)cnc3c(C)cc(Cl)cc23)cc1`, the survival was 4% (active). Molecule `CCOC(=O)Cn1c(=O)n(-c2ccccc2OC)c2nc(-c3ccc(C(C)C)cc3)nc(C(N)=O)c21` has a survival of 82%.
